Structures are written as SMILES. Where “and” joins values, the source holds several entries; their conditions need not be identical. Equal entries are not always repeated. Screen size: about 1,000 compounds; about 250 (25%) were called active. About 31% were inconclusive and are not listed. These entries were drawn from the full list. Potency and affinity values are given separately. A number with no mark means an inactive call. How the calls were made is not given here.

A short description of the assay: T. gondii intracellular growth, IFN-gamma absent, dose response, cell-based (AID 1259420).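 Further: host cells were HeLa; final incubation lasted 72 hours.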 The settings on record: Toxoplasma gondii growth in host cells, no IFN-gamma; at 19.5 µM unless noted.
Turning to `Cn1nc2c(c1C(=O)Nc1ccc(N3CCCCC3)c(F)c1)CCCC2`, the max activity is 25.8% [at 10 µM].
Next, `Cc1ccccc1-c1ccc([C@H]2[C@@H](CO)N3C(=O)CN(C(=O)c4ccncc4)C[C@@H]23)cc1`: -13.9% [at 0.16 µM].
As for `CN(C)C1CCN(Cc2cccc(C#N)c2)C(C(=O)O)C1` (stereo not given), the max activity is 8.23%.
Turning to `Cc1nnsc1CN(C)Cc1[nH]c2ccc(F)cc2c1C`, the max activity is 12.6% [at 0.16 µM].
Turning to `CC(C)NC(=O)N1CC(=O)N2[C@H](CO)[C@H](c3ccc(/C=C/c4ccccc4)cc3)[C@@H]2C1`, the max activity was 20.9%.
Consider `COc1ccc(-c2nc(NCCN3CCN(C)CC3)c3ccccc3n2)cc1`, for which the max activity was 12.8%.
With `COc1ccc(-c2ccc([C@H]3[C@H]4CN(Cc5ccccc5)CC(=O)N4[C@H]3CO)cc2)cc1`, the max activity was 43.4%.
Next, `COc1ccc(-c2nc(NCCN3CCC(C)CC3)c3ccccc3n2)cc1`: 5.6% [at 10 µM].
As to `COc1ccc(-c2nc(NCCN3CCOCC3)c3ccccc3n2)cc1`, the max activity is 8.12%.
Consider `COc1ccc(-c2nc(NCCCN3CCCC3)c3ccccc3n2)cc1`, for which the max activity was 7.2%.
For the compound `CC(c1cc2ccccc2s1)N(O)C(N)=O` (stereo not given), the max activity is -4.76% [at 5 µM].
Take `CN1[C@H](CO)[C@@H]2c3ccccc3N(C(=O)C3CCCCC3)C[C@@H]21`: the max activity was -10.7% [at 0.3 µM].
As to `C/C=C/c1ccc([C@H]2[C@@H](CO)N3CCCCN(S(=O)(=O)c4ccc(OC)cc4)C[C@H]23)cc1`, the max activity is 19.6%.
On to `O=S(=O)(c1ccccc1)N1CCCCN2[C@@H](CO)[C@H](c3ccc(C#CC4CCCC4)cc3)[C@@H]2C1`, for which the max activity was 49.6%.
Consider `O=S(=O)(c1cccs1)N1CCCCN2[C@@H](CO)[C@@H](c3ccc(/C=C/c4ccccc4)cc3)[C@@H]2C1`, for which the max activity is 38.2%.
Next, `C/C=C/c1ccc([C@@H]2[C@@H](CO)N3CCCCN(CCC(F)(F)F)C[C@@H]23)cc1`: 39.6%; `CCC[C@@]1(CCc2ccccc2)CC(=O)C([C@H](CC)c2cccc(NS(=O)(=O)c3ccc(C(F)(F)F)cn3)c2)C(=O)O1` (stereo not given in full): 6.55% [at 10 µM].
On to `Cc1ccc(-c2ccc([C@H]3[C@@H](CO)N4C(=O)CN(C(=O)NC(C)C)C[C@@H]34)cc2)cc1`, for which the max activity is -19.8% [at 5 µM].
As to `COCCC(=O)c1cc2c(s1)CCN2Cc1cccnc1`, the max activity was -10.9% [at 0.6 µM].
With `CN1CCC(=C2c3ccccc3C=Cc3ccccc32)CC1`, the max activity is 23.8%.
For the compound `COc1ccc(-c2ccc([C@H]3[C@H](C#N)N(C(=O)NC(C)C)[C@H]3CO)cc2)cc1`, the max activity is 23.7%.
`COc1cccc(C#Cc2ccc([C@H]3[C@@H](C#N)N(C(=O)c4ccccn4)[C@@H]3CO)cc2)c1`: the max activity was 21.5%.
For `N#C[C@H]1[C@@H](c2ccc(-c3cccnc3)cc2)[C@@H](CO)N1C(=O)Nc1ccc(F)cc1`, the max activity was 7.86%.
Consider `N#C[C@H]1[C@H](c2ccc(C#Cc3ccccc3F)cc2)[C@@H](CO)N1C(=O)c1cccnc1`, for which the max activity is -12.3% [at 10 µM].
As for `N#C[C@H]1[C@H](c2ccc(C#Cc3cccc(F)c3)cc2)[C@@H](CO)N1C(=O)C1CCOCC1`, the max activity was 10.6%.
As to `N#C[C@H]1[C@@H](c2ccc(C3=CCCCC3)cc2)[C@@H](CO)N1C(=O)Nc1ccccc1F`, the max activity was 15.8% [at 10 µM].
In the case of `CCCNC(=O)N1C[C@@H]2N[C@H](C1)C2c1ccc(-c2ccccc2C)cc1` (stereo not given in full), the max activity was 14.1% and 25.2%.
With `N#C[C@@H]1[C@H](c2ccc(C#Cc3cccc(F)c3)cc2)[C@H](CO)N1C(=O)C1CCOCC1`, the max activity is 23.4%.
Take `CC(C)C#Cc1ccc([C@@H]2[C@H]3CN(S(=O)(=O)c4ccccc4)CC(=O)N3[C@H]2CO)cc1`: the max activity was 15.9%.
Take `CN1C[C@H]2CN(Cc3ccc4c(c3)OCO4)CCC[C@@]2(C(=O)O)C1`: the max activity was -10.3% [at 5 µM].
`CS(=O)(=O)N1CC(=O)N2[C@H](CO)[C@@H](c3ccc(C#CCC4CCCC4)cc3)[C@@H]2C1`: the max activity was 58.7%.
`CC(C)C#Cc1ccc([C@H]2[C@H](CO)N3C(=O)CN(C(=O)NC4CCCC4)C[C@@H]23)cc1`: the max activity is -11.2%.
For `COc1ccccc1-c1ccc([C@H]2[C@H](CO)N[C@@H]2C#N)cc1`, the max activity is 29.5%.
Regarding `COc1ccccc1C#Cc1ccc([C@H]2[C@@H](CO)N3CCCCN(C(=O)C4CCC4)C[C@@H]23)cc1`, the max activity is -3.84% [at 0.16 µM].
Turning to `COc1ccccc1C#Cc1ccc([C@@H]2[C@@H](CO)N3CCCCN(C(=O)C4CCC4)C[C@H]23)cc1`, the max activity is 18.4% [at 10 µM].
Turning to `N#Cc1cccc(-c2ccc([C@H]3[C@H]4CN(Cc5ccccc5F)CCCCN4[C@H]3CO)cc2)c1`, the max activity was 25.1%.
With `N#Cc1cccc(-c2ccc([C@@H]3[C@H]4CN(Cc5ccccc5F)CCCCN4[C@H]3CO)cc2)c1`, the max activity is -16.7% [at 0.6 µM].
Consider `O=C(C1CCC1)N1C[C@@H]2N[C@H](C1)C2c1ccc(/C=C/c2ccccc2)cc1` (stereo not given in full), for which the max activity is -22.2% [at 0.3 µM].
Consider `NCCNC(=O)c1nc(-c2ccc(Br)o2)no1`, for which the max activity is 7.54% [at 0.08 µM].
Next, `O=C(Cc1cccnc1)N1CC(=O)N2[C@@H](CO)[C@H](c3ccc(C4=CCCCC4)cc3)[C@@H]2C1`: 18.9% [at 0.16 µM].
Turning to `Cc1nc2c(cnn2-c2ccccc2)c(=O)n1-c1cccc2ccccc12`, the max activity is -11.1% [at 10 µM].
Next, `CCS(=O)(=O)N1CCc2nc(-c3cccc(F)c3)nc(NC3CC3)c2C1`: -10.7% [at 2.6 µM]; `COCC1(C(=O)N2CCc3c(nc(-c4ccccc4)[nH]c3=O)C2)CCC1`: 24.5%; `CC(C)CNC(=O)[C@H]1C[C@H]2CN(Cc3cccc(Cl)c3)C[C@H]1O2`: 13.8% [at 0.3 µM].
With `Cc1ccc(CN2C[C@@H]3C[C@H](C(=O)Nc4ccccc4)[C@@H](C2)O3)cc1`, the max activity is 4.12% [at 0.6 µM].
Turning to `CC(C)(C)c1nc2ccccc2c2nnc(SCc3ccccn3)n12`, the max activity was 9.04% [at 0.3 µM].
Regarding `CN1CCN(Cc2cnc3n2CCN(CC2CCOCC2)C3)CC1`, the max activity is 22.9% [at 1.2 µM].
In the case of `CN(C)C(=O)CN1CCOCC2(CCN(CC3CCOC3)CC2)C1` (stereo not given), the max activity is 12.7%.
Take `CN1CCCN(C(=O)c2cc3c(c4ccccc4n3CC3CC3)n2S(C)(=O)=O)CC1`: the max activity is 25.4%.
For `O=C(c1cnccn1)N1CC(=O)N2[C@H](CO)[C@H](c3ccc(/C=C/c4ccccc4)cc3)[C@@H]2C1`, the max activity is 9.53% [at 10 µM].
In the case of `COC12CC(COC(=O)c3cncc(Br)c3)CN(C)C1Cc1cn(C)c3cccc2c13` (stereo not given), the max activity is -18.1% [at 1.2 µM].
As to `CC(=O)NCc1nnn2c1CN(c1ncccn1)CCC2`, the max activity is -8.02% [at 0.6 µM] and 9.77% [at 0.6 µM].
Next, `CCC(=O)N1CC[C@@H]2[C@H]1c1cc(-c3ccc(C#N)cc3)ccc1N(C)[C@H]2CO`: -11.1% [at 0.6 µM].
Turning to `CN1c2ccc(C#Cc3cccnc3)cc2[C@@H]2[C@@H](CCN2C(=O)c2cccc(F)c2)[C@H]1CO`, the max activity was 5.34%.
Turning to `COc1ccc(-c2ccc3c(c2)[C@@H]2[C@@H](CCN2C(=O)c2ccncc2)[C@H](CO)N3C)cc1`, the max activity is -18.6% [at 5 µM].
Turning to `CC(C)NC(=O)N1CC[C@@H]2[C@H]1c1cc(-c3ccc(F)cc3)ccc1N(C)[C@H]2CO`, the max activity was 11.4% [at 10 µM].
Take `CCC(=O)N1CC[C@@H]2[C@@H](CO)N(C)c3ccc(-c4ccc(C#N)cc4)cc3[C@@H]21`: the max activity is -14.1% [at 1.2 µM].
In the case of `COc1cccc(-c2ccc3c(c2)[C@@H]2[C@@H](CCN2C(=O)c2ccccc2F)[C@@H](CO)N3C)c1`, the max activity is 24%.
Turning to `NC(N)=N/N=C/c1c(Cl)cccc1Cl`, the max activity is -13.6% [at 2.35 µM].
Consider `C=CCN1C(=O)CCCC12CCCN(S(=O)(=O)Cc1ccccc1)C2` (stereo not given), for which the max activity is -8.38% [at 10 µM].
Consider `CN(C)CCNC(=O)c1c2c(NCc3cccnc3)ncnc2n2ccccc12`, for which the max activity is 8.13% [at 10 µM].
Regarding `CCN1Cc2c(C(=O)Nc3ccc(C)cc3)ncn2-c2ccccc2S1(=O)=O`, the max activity is -12.3% [at 0.16 µM].
Next, `CC(C)N1c2ccc(F)cc2[C@@H]2CN(C(=O)c3ccco3)CC[C@H]21`: 9.4%; `Cc1ccccc1-c1ccc([C@@H]2[C@@H](CO)N3CCCCN(S(=O)(=O)Cc4ccccc4)C[C@H]23)cc1`: 6.43% [at 10 µM]; `Cc1ccoc1C(=O)N1CC[C@H]2CO[C@@H](CN3CCN(C)CC3)[C@@H]2C1`: -13%.
As for `COc1ccc(C[C@H]2CN(C(=O)c3ccnn3C)CC[C@H]2OC)cc1`, the max activity was -12.6% [at 5 µM].
In the case of `O=C(Nc1ccccc1)[C@@H]1[C@@H](CO)[C@@H]2Cn3c(ccc(C4=CCCCC4)c3=O)[C@@H]2N1Cc1cocn1`, the max activity was -11.6% [at 10 µM].
Consider `CCN1CC2(CCN(C(=O)COc3ccccc3)CC2)COc2ccccc2S1(=O)=O`, for which the max activity is -3.38% [at 2.6 µM].
With `CCOCC1CC2(CCN(C(=O)COc3ccc(C)cc3)CC2)CO1` (stereo not given), the max activity was -10.4% [at 5 µM].
On to `CC(C)n1ncc(NC(=O)Cn2ccc(-c3ccc(C(F)(F)F)cc3)n2)n1`, for which the max activity is -7.47% [at 0.3 µM].

Source of the values: PubChem BioAssay AID1259420 (Broad Institute, 2018).
